About 1,900 (0.58%) of roughly 330,000 compounds were called active. Roughly 4% stayed inconclusive and do not appear here. No stated cut-off is given here; in the data, inconclusive means inhibition above about 70% without an active follow-up result; inactive means below that. A selection follows. Measured potencies and affinities stand elsewhere.
Assay: M. tuberculosis growth inhibition, HTS (AID 449762);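 further: bacterial growth assessed after seven days of incubation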
Conditions: M. tuberculosis H37Rv growth inhibition, 7H9 media; at 25 µM; hits give high values

Structure (SMILES) | inhibition
O=C(NCCNC(=O)c1ccc(Cl)cc1Cl)c1ccco1 | 2.57% (inactive)
O=C(O)c1cnn2cc(-c3[nH]ncc3[N+](=O)[O-])cnc12 | 0.22% (inactive)
Cc1cccc(N2CC(C(=O)Nc3nccs3)CC2=O)c1C (configuration not stated) | 4.15% (inactive)
CCOC(=O)C1(Cc2ccc(Cl)cc2)CCN(C(=O)c2cnc(C)cn2)CC1 | -0.58% (inactive)
CSc1ccc(CNC(=O)C2CCC(=O)N(Cc3cccc(F)c3)C2)cc1 (configuration not stated) | -1.72% (inactive)
Cn1cc(CNC(=O)C2CCC(=O)N(Cc3cccc(C(F)(F)F)c3)C2)cn1 (configuration not stated) | -6.46% (inactive)
Cc1ccc2nc(NCc3ccccc3)c(C=O)c(=O)n2c1 | 2.81% (inactive)
C[C@H](NC(=O)NCc1ccc(F)cc1)C(=O)O | -0.83% (inactive)
Nc1nc2ccccc2n1C(=O)c1cccs1 | 10.2% (inactive)
COc1ccc(C(=O)n2c(N)nc3ccccc32)cc1OC | 44.1% (inactive)
c1cc2c3c(cccc3c1)C(N1CCOCC1)=N2 | -3.61% (inactive)
c1cc2c3c(cccc3c1)C(N1CCCCC1)=N2 | -4.9% (inactive)
Cc1cc(NC(=O)CSc2cn(CCNC(=O)c3ccc(Cl)cc3)c3ccccc23)no1 | -7.12% (inactive)
c1cncc(-c2nc(NCC3CCCO3)c3ccccc3n2)c1 (configuration not stated) | 6.22% (inactive)
O=[N+]([O-])c1ccc(-c2nc(NCC3CCCO3)c3ccccc3n2)cc1 (configuration not stated) | 2.21% (inactive)
C=CCN1C(=O)C(CC(=O)Nc2ccc(OC)cc2)N(Cc2ccco2)C1=S (configuration not stated) | -5.03% (inactive)
O=C(O)CCNS(=O)(=O)c1ccccc1C(F)(F)F | -11.5% (inactive)
c1ccc(NCCCNc2ccccc2)cc1 | 2.48% (inactive)
COc1cc(CNc2ncn[nH]2)cc(Br)c1OC | -1.3% (inactive)
Cc1ccc(Cn2ccc(=O)c(OCc3ccccc3)c2C)cc1 | -1.87% (inactive)
Cc1c(OCc2ccccc2)c(=O)ccn1Cc1ccccc1 | 18% (inactive)

Structure (SMILES) | inhibition
CC1(CCc2ccccc2)NC(=O)N(CC(=O)N2CC(=O)Nc3ccccc32)C1=O (configuration not stated) | -6.43% (inactive)
Cc1cc(NC(=O)Cn2cnc3sccc3c2=O)no1 | -4.01% (inactive)
O=C(O)c1ccccc1C(=O)N1N=C(c2ccccc2)CC1c1ccccc1O (configuration not stated) | 0.11% (inactive)
C=CCSc1nnc(COc2ccc(=O)n(-c3ccccc3)n2)n1CC | 1.1% (inactive)
Cc1cc(=O)n2[nH]c(NCc3c(F)cccc3Cl)nc2n1 | 11.1% (inactive)
CCC(=O)Nc1nc2nc(C)cc(=O)n2[nH]1 | -0.66% (inactive)
Cc1ccc2nc(Nc3ccc(Cl)cc3)c3nncn3c2c1 | 7.65% (inactive)
O=C(NCCc1ccccc1)[C@@H]1CC=C[C@@H]2CCN(Cc3ccccc3)C(=O)[C@@H]21 | 1.96% (inactive)
COc1ccc(CN2CC[C@H]3C=CC[C@@H](C(=O)NCCc4ccccc4)[C@H]3C2=O)cc1OC | -2.75% (inactive)
CCN(CC)C(=S)SCC(=O)c1ccccc1 | 3.47% (inactive)
C=C(Cl)CSC(=S)N(CC)CC | 14% (inactive)
CCOC(=O)C1CCN(C(=O)CCc2nnc3ccc(N4CCC(C)CC4)nn23)CC1 | 1.94% (inactive)
CCC(C)(C)NC(=O)C(C)OC(=O)c1nsc(Cl)c1Cl (configuration not stated) | -2.01% (inactive)
Cc1ccc(-c2cc(C(=O)N/N=C/c3ccco3)[nH]n2)cc1 | -2.14% (inactive)
O=C(N/N=C/c1ccco1)c1cc(-c2ccc3ccccc3c2)n[nH]1 | 14.2% (inactive)
CN(C)C(CNC(=O)c1coc2ccccc2c1=O)c1ccccc1 (configuration not stated) | 8.82% (inactive)
COC(=O)C1=C(c2ccc(OCc3ccccc3)cc2)C[C@@H]2CC[C@H]1N2C(=O)NCc1ccccc1 | -9.3% (inactive)
COC(=O)C1=C(c2ccc(OCc3ccccc3)cc2)C[C@@H]2CC[C@H]1N2C(=O)NCCCc1ccccc1 | -6.15% (inactive)
COc1ccc(CNC(=O)c2ccc(S(=O)(=O)NCc3ccco3)cc2)cc1 | 9.2% (inactive)
COc1ccc2cc(Br)ccc2c1CC(=O)N(C)C | 8.82% (inactive)
CCN(CC)C(=O)Cc1c(OC)ccc2cc(Br)ccc12 | -2.55% (inactive)

Structure (SMILES) | inhibition
O=C(Nc1ccccc1C(F)(F)F)c1ccc2nccnc2c1 | -5.96% (inactive)
Brc1ccc(/C=N/Nc2nncc(-c3ccccc3)n2)o1 | -1.56% (inactive)
CC(=O)c1ccc(N2CCN(C(=O)C3CCN(S(=O)(=O)Cc4ccccc4)CC3)CC2)cc1 | -3.28% (inactive)
Cc1ccc(C(=O)Nc2cccc(C(F)(F)F)c2)cc1NC(=O)c1[nH]cnc1C(N)=O | 1.02% (inactive)
Cc1ccc(C(=O)Nc2cccc(C(F)(F)F)c2)cc1Nc1cnccn1 | 0.61% (inactive)
COc1ccc(CN(Cc2ccccn2)S(=O)(=O)c2ccc(-n3cnnn3)c(OC)c2)cc1 | -8.37% (inactive)
NS(=O)(=O)c1cccc(NC(=O)CCS(=O)(=O)c2ccc(Cl)cc2)c1 | -6.68% (inactive)
COc1cccc(NC(=S)N2CCN(c3ccc([N+](=O)[O-])cc3)CC2)c1 | 0.58% (inactive)
COc1cc(C(N)=O)cc(Br)c1OCc1ccccc1 | -3.08% (inactive)
O=C(Nc1ccccc1OCc1ccccc1)c1ccccc1Br | 12.7% (inactive)
Cn1c(SCc2cccc(F)c2)nnc1-c1ccncc1 | -10.7% (inactive)
NC1=NC(c2ccc(Cl)cc2)n2c(nc3ccccc32)N1 (configuration not stated) | -2.59% (inactive)
NC1=NC(c2ccccc2Cl)n2c(nc3ccccc32)N1 (configuration not stated) | -5.58% (inactive)
Cc1ccc(OCCNC(=O)CNC(=O)c2ccc(Cl)c([N+](=O)[O-])c2)cc1 | -8.16% (inactive)
CC1CCCC(C)N1C(=O)CN1c2cccc3cccc(c23)S1(=O)=O (configuration not stated) | -12.9% (inactive)
CC(C)NCc1nnc(-c2ccc(Cl)cc2)o1 | 0.17% (inactive)
CCOC(=O)N1CCN(Cc2nc(N)nc(Nc3ccc(Cl)cc3)n2)CC1 | -0.66% (inactive)
Cc1cc(OCC(=O)O)c2ccccc2n1 | -2.82% (inactive)
Cc1cc(OCC(=O)O)c2cccc(C)c2n1 | -5.96% (inactive)
CCOc1ccc(S(=O)(=O)NCc2cccnc2)cc1NC(=O)c1ccccc1F | -11.4% (inactive)

From PubChem BioAssay AID449762 (Southern Research Specialized Biocontainment Screening …, 2010)
